SMILES strings stand for the structures. Records with an inconclusive call do not appear. Some structures have more than one record in an assay (separate samples or runs), and their calls can disagree. The source made the active and inactive calls. How the source made its calls, unless noted: active means hit-call score of the fitted dose curve at least 0.9, where 1 is the maximum; inactive means score below 0.9.

In general, AC50 refers to the concentration giving half of the maximal activity seen.

Test system in one experiment: not listed separately
In words: IUF_NPC3_neuronal_differentiation_120hr: Leibniz Research Institute for Environmental Medicine (IUF) 120-hour Neuronal Differentiation Assay (NPC3) (AID 2284301).
Conditions: not given
In a few lines:
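Value is percent TUBB3-positive neurons among Hoechst-stained nuclei in the migration area, scored by trained CNN after 120 h differentiation. Primary hNPC spheres on poly-D-lysine/laminin, N2 medium, continuous dosing from day 0, half-refeed day 3; DMSO reference.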
For the compound `Nc1ccn([C@@H]2O[C@H](CO)[C@@H](O)[C@@H]2O)c(=O)n1`, the half-maximal activity concentration (AC50) was 0.0137 µM (active).

On to `Cn1cc[nH]c1=S`, for which the compound was classed as inactive.

As to `CCCC(CCC)C(=O)O`, the AC50 is 2200 µM (active).

Test system in a further experiment: not listed separately
In words: IUF_NPC4_neurite_length_120hr: Leibniz Research Institute for Environmental Medicine (IUF) 120-hour Neuronal Morphology Assay for Neurite Length (NPC4) (AID 2284302).
Conditions: not given
The procedure: IUF_NPC2-5 is a cell-based, multiplexed assay that uses hNPC, a human primary neural progenitor cells, with measurements taken at 72 or 120 hours after chemical dosing in a 96-well plate. Human neural progenitor cells (hNPC) are generated from human fetal brain cortex at gestational week (GW) 16-19. In the neural progenitor cell migration and differentiation assay (NPC2-5), hNPCs grown as spheres are plated on an extracellular matrix and migrate and differentiate out of the sphere core. The processes radial glia migration, neuronal and oligodendrocyte migration as well as neuronal differentiation, neuronal morphology and oligodendrocyte differentiation are studied using automated phase contrast imaging and automated fluorescence imaging in combination with high content image analysis. In parallel, the cell viability is assessed using an alamar blue viability assay and the cytotoxicity using a lactate dehydrogenase dependent membrane integrity assay.IUF_NPC4_neurite_length_120hr is one of 12 assay components measured from the IUF_NPC2-5 assay. The neurite length at 120 hr is the mean length in um of all neurons (see IUF_NPC3_neuronal_differentiation_120hr) that are identified by the skeletonization algorithm in Omnisphero.Data from the IUF_NPC4_neurite_length_120hr component was analyzed at the endpoint IUF_NPC4_neurite_length_120hr in the positive analysis fitting direction relative to DMSO as the negative control and baseline of activity. […]
Culture protocol: After the cell expansion period the cells are cultured for up to four weeks in which they are passaged every week as described in 3.6. […] Therefore, half of the test condition solution (e.g. solvent control or compound dilution) is replaced by freshly prepared test condition solution.Test Method: Migration distance and cytotoxicity is determined after 72 hours based on brightfield images of each well. […] The plates are scanned using an automated high content imaging device and all nuclei and their positions are determined automatically based on their intensity and size. […]
As for `Nc1ccn([C@@H]2O[C@H](CO)[C@@H](O)[C@@H]2O)c(=O)n1`, the call was inactive.

For `Cn1cc[nH]c1=S`, the call was inactive.

For `CCCC(CCC)C(=O)O`, the AC50 is 2180 µM (active).

Read-out in the next experiment: CD69, CD69 (gene 969)
In words: BSK_LPS_CD69: BioMAP Diversity Plus: LPS Assay for CD69 Biomarker Activity (AID 2284303). Conditions: primary human HUVEC with PBMC. Put shortly: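 CD69 surface levels were read by ELISA after 24 h chemical treatment of an LPS-stimulated HUVEC plus PBMC co-culture; positive-direction fit against DMSO vehicle.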
Regarding `FC(F)(F)COC(OCC(F)(F)F)OCC(F)(F)F`, the result was inactive.

For the compound `O=S(=O)(O)CCC(F)(F)C(F)(F)C(F)(F)C(F)(F)C(F)(F)C(F)(F)F`, the AC50 was 9.47 µM (active) and the result was inactive.

Regarding `OC(O)(C(F)C(O)(O)C(F)(F)F)C(F)(F)F`, the outcome was inactive.

`OCCC(F)(F)C(F)(F)C(F)(F)C(F)(F)F`: the outcome was inactive.

With `FC(F)=C(F)C(F)(F)C(F)(F)C(F)(F)C(F)(F)C(F)(F)C(F)(F)F`, the outcome was inactive.

Regarding `FC(F)C(F)(F)COCC1CO1` (centres undefined), the outcome was inactive.

Regarding `C[Si](C)(C)C(F)(F)C(F)(F)C(F)(F)F`, the result was inactive.

Take `FC(F)(F)C(F)(F)C(F)(F)C(F)(F)C(F)(F)C(F)(F)I`: the result was inactive.

Turning to `NCC(F)(F)C(F)(F)C(F)(F)C(F)(F)F`, the result was inactive.

For the compound `O=C(Cl)C(F)(F)C(F)(F)C(F)(F)C(=O)Cl`, the result was inactive.

Test system in the next experiment: not listed separately
In words: IUF_NPC4_neurite_area_120hr: Leibniz Research Institute for Environmental Medicine (IUF) 120-hour Neuronal Morphology Assay for Neurite Area (NPC4) (AID 2284305; active means hit-call score of the fitted dose curve at least 0.9, where 1 is the maximum).
Conditions: not given
In a few lines:
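Neurite area (pixels, nuclei excluded) of TUBB3-positive neurons from hNPC spheres differentiating 5 days under continuous exposure at 37 C, 5% CO2. High-content imaging; loss of signal versus DMSO control across 7 concentrations.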
With `Nc1ccn([C@@H]2O[C@H](CO)[C@@H](O)[C@@H]2O)c(=O)n1`, the call was inactive.

Consider `Cn1cc[nH]c1=S`, for which the result was inactive.

As to `CCCC(CCC)C(=O)O`, the compound was classed as inactive.

Test system in a further experiment: not listed separately
In words: IUF_NPC2-5_cytotoxicity_120hr: Cytotoxicity Assessment at 120 hours in the Leibniz Research Institute for Environmental Medicine (IUF) Neural Progenitor Cell Migration and Differentiation Assay (NPC2-5) (AID 2284307; active means hit-call score of the fitted dose curve at least 0.9, where 1 is the maximum;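 on AC50: LDH released into supernatant as membrane damage marker via resorufin fluorescence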).
Conditions: not given
In a few lines: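 Membrane-integrity loss measured as LDH activity in medium supernatant via resazurin-to-resorufin fluorescence after 120 h exposure. hNPC spheres from GW 16-19 fetal cortex differentiated on poly-D-lysine/laminin, 37C, medium half-refreshed day 3; seven concentrations, DMSO max 0.1%.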
`Nc1ccn([C@@H]2O[C@H](CO)[C@@H](O)[C@@H]2O)c(=O)n1`: the AC50 was 0.0802 µM (active).

Take `Cn1cc[nH]c1=S`: the compound was called inactive.

Turning to `CCCC(CCC)C(=O)O`, the AC50 was 1400 µM (active).

Test system in a further experiment: not listed separately
In words: IUF_NPC2-5_cell_number_120hr: Cell Number Assessment at 120 hours in the Leibniz Research Institute for Environmental Medicine (IUF) Neural Progenitor Cell Migration and Differentiation Assay (NPC2-5) (AID 2284308).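 Further: count of Hoechst-stained nuclei in migration zone around plated human neural progenitor spheres.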
Conditions: not given
Put shortly: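 Counting of all Hoechst-stained nuclei in the migration area at 120 h, versus DMSO control. Primary hNPC spheres differentiated on poly-D-lysine/laminin in N2 medium at 37C, dosed from day 0 (7 concentrations, DMSO ≤0.1%), half-refed day 3.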
Consider `Nc1ccn([C@@H]2O[C@H](CO)[C@@H](O)[C@@H]2O)c(=O)n1`, for which the AC50 was 0.743 µM (active).

As for `Cn1cc[nH]c1=S`, the result was inactive.

For `CCCC(CCC)C(=O)O`, the AC50 is 2210 µM (active).

Test system in a further experiment: not listed separately
In words: VALA_TUBHUV_Antagonist_CellCount: Viability Assessment in the VALA Sciences human Umbilical Vein Endothelial Tubule Formation (TUBHUV) Antagonism Assay (AID 2284310; active means hit-call score of the fitted dose curve at least 0.9, where 1 is the maximum).
Conditions: not given
Put shortly: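 Read-out is imaged cell count after nuclear and CD31 staining, fitted against 0.1% DMSO vehicle. Compounds were added for 3 days, in 10 ng/ml VEGF assay medium, to HUVEC–HDF co-cultures pre-grown 3 days.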
With `Cn1cc[nH]c1=S`, the compound was classed as inactive.

`OCCNCCO`: the compound was called inactive.

On to `CCCC(CCC)C(=O)O`, for which the compound was classed as inactive.

Source of the values: PubChem BioAssay (EPA / NIEHS).
